# Reference: PubChem BioAssay AID652217 (Sanford-Burnham Center for Chemical Genomics, 2013)
# The campaign covered roughly 1,800 compounds. About 240 (13%) were called active. Cut-off read from the data, not from the text of the source: active = inhibition above about 40%; inactive = the rest. This excerpt belongs to a sample that is enriched for actives.
# Biological target: NEDD8-conjugating enzyme Ubc12 (Homo sapiens) + NEDD8-activating enzyme E1 regulatory subunit (Homo sapiens) (UniProt P61081+Q13564)
# Assay: blockade of NEDD8 conjugation to cullin – biochemical, TR-FRET, single concentration, confirmation (AID 652217);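 note: neddylation substrate is the cullin 1 ring ligase complex with SKP2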
# Details: TR-FRET cullin neddylation biochemical assay; at 25 µM; active compounds read high
# Chain of NEDD8-conjugating enzyme Ubc12 (Homo sapiens) + NEDD8-activating enzyme E1 regulatory subunit (Homo sapiens) (P61081 whole entry, looked up): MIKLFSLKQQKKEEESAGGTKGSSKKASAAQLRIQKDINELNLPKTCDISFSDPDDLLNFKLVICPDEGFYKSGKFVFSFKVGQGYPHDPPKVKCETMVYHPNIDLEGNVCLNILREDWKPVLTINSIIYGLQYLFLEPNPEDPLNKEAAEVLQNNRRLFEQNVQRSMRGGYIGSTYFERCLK
# Chain of NEDD8-conjugating enzyme Ubc12 (Homo sapiens) + NEDD8-activating enzyme E1 regulatory subunit (Homo sapiens) (Q13564 whole entry, looked up): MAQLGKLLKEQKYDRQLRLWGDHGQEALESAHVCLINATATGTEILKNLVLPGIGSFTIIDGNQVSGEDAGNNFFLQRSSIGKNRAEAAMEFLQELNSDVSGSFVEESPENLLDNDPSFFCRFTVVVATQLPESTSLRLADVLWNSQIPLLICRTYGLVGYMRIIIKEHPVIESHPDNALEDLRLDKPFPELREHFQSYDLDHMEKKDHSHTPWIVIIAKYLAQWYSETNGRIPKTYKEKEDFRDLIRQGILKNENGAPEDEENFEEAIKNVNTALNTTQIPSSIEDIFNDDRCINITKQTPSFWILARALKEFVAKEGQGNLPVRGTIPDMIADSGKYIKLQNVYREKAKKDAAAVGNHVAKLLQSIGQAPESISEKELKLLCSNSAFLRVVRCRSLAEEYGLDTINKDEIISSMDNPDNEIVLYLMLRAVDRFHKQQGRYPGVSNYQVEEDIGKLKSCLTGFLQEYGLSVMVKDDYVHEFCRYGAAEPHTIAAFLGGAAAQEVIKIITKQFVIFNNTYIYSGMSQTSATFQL
row,Compound,inhibition
1,CCC(C)n1c(O)c(/C=N/Nc2nc3c(c(=O)n(C)c(=O)n3C)n2C)c(=O)[nH]c1=S (centres undefined),-31.5% (inactive)
2,CCN1c2nc3c(C)cccn3c(=O)c2CC2(C(=O)N(C)C(=O)N(C)C2=O)C1C (centres undefined),9.81% (inactive)
3,CC(=CCOc1ccc2ccc(=O)oc2c1)C1=CC(=O)C(C)(C)O1,44.2% (active)
4,CCCCC(=O)N/N=C/c1c(O)n(CCC2=CCCCC2)c(=O)[nH]c1=O,2.57% (inactive)
